Screening results from PubChem.
p53ts 32C kill: qHTS Screen for Compounds that Selectively Target Cancer Cells with p53 Mutations: Cytotoxicity of p53ts Cells at the Permissive Temperature. H1299-p53A138V at 32C, ATP luminescence viability, 24 h. Potency, µM (highest dose often 46.1 µM), hits mostly cytotoxic. 0.93% of 130,000 active. AID 924, 2007; also: nearly all actives have a fitted effect of over 55% in size
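Cells: H1299 p53ts (A138V), 600/well, pre-incubated 16–30 h at 37C. Cpd up to 46 uM, 24 h, 32C. Readout: ATPlite luminescence, 20 min RT. Normalization: DMSO vs tamoxifen 100 uM. AC50 by Hill equation.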
p53ts 39C tox: qHTS Screen for Compounds that Selectively Target Cancer Cells with p53 Mutations: Cytotoxicity of p53ts Cells at the Nonpermissive Temperature | Potency, µM (series often up to 46.1 µM), most hits filed as cytotoxic | 1.5% of 130,000 active | H1299-p53A138V viability at 39C, ATP luminescence, 24 h | AID 902, 2007; also: nearly all actives have a fitted effect of over 55% in size
IkB signaling: IkB Signaling | ABC-DLBCL IkBa-CBG/CBR dual luciferase ratio, 4 h; response scale: scaled: untreated 0%, proteasome inhibitor 100% | Potency, µM (highest dose often 57.1 µM) | 0.04% of 110,000 active; active = well fitted curve in the direction sought with a large enough effect in the signal ratio, not every such curve was filed as active; inconclusive = small, poorly fitted or top-dose-only effect, or a change in a side signal; the % refers to the signal ratio;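 also: the direction sought is a rising ratio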
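Curves were fitted separately to fusion (green), unfused (red) and ratio luminescence, then classed by r2, magnitude and activity. Cells: OCI-Ly3, 4 h compound plus doxycycline at 37C; 10 uM MG-132 defined full response.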
Peg3 imprint: qHTS Assay for Compounds that Induce Erasure of Genomic Imprints | mouse ES Peg3-LacZ reporter, beta-gal luminescence, 40 h | Potency, µM (highest dose often 60.7 µM), most hits filed as activators | 0.02% of 110,000 active
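Readout: BetaGlo luminescence (5 min, room temp) for LacZ from the normally silent maternal Peg3 allele in female Peg3LacZ-Neo ES cells. Cells 300/well, 40 h, 37C, 5% CO2. Data normalized per plate to negative controls.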
Of the large screens only hits and unclear results are named; the others gave an inactive call; ! = not confirmed by another sample. Rows were chosen to be rich in hits. Some 1.7% of all compounds tested hit in one or more screens of this group. Unless noted, calls follow the shape of the dose curve; as a rule, active = well fitted curve in the direction sought with a large enough effect; inconclusive = small, poorly fitted or top-dose-only effect, or another doubt; inactive = no such curve, though single readings can be large; an effect the other way counts as inactive or inconclusive.

CCCN1C(=O)C(Cc2nc3ccccc3c(=O)n2CC)c2cc(Br)ccc21 (centres undefined)	p53ts 39C tox 10µM, IkB signaling inconclusive
COC(=O)c1cc(Nc2nc3ccccc3nc2NS(=O)(=O)c2ccc(C)cc2)ccc1Cl	IkB signaling inconclusive, Peg3 imprint inconclusive
Cc1ccc(C)c(Cn2c(=O)n(CCCCC(=O)NCc3ccccc3Cl)c(=O)c3ccccc32)c1	p53ts 39C tox 25.1µM
Cc1ccc(NC(=O)Cn2c(=O)n(-c3ccc(C)cc3)c(=O)c3ccc(C(=O)NCc4ccccc4Cl)cc32)cc1	p53ts 32C kill 6.31µM, p53ts 39C tox 1.26µM, IkB signaling inconclusive
Cc1[nH]n(-c2ccccc2)c(=O)c1/C=N\NC(=O)C1COc2ccccc2O1 (centres undefined)	p53ts 39C tox 14µM (no result: p53ts 32C kill, IkB signaling, Peg3 imprint)
CCOC(=O)c1cnc(-n2nc(C)cc2C)nc1N(C)C	p53ts 32C kill 3.2µM, p53ts 39C tox 2µM
COc1ccccc1-c1cc(C(=O)NCc2ccccc2)c2c(-c3ccc(C)cc3)[nH]nc2n1	none
CCc1ccc(NC(=O)Cn2c(=O)n(-c3ccc(OC)cc3)c(=O)c3ccc(C(=O)NCc4ccc(C)cc4)cc32)cc1	p53ts 32C kill 10µM, p53ts 39C tox 3.16µM
CN(C)c1ccc(/C=C2/C(=O)Nc3ccccc32)cc1	p53ts 32C kill 10µM, p53ts 39C tox 10µM, IkB signaling inconclusive
CCCCn1c(NC(=O)c2ccccc2)c(C#N)c2nc3ccccc3nc21	p53ts 32C kill inconclusive, p53ts 39C tox 6.31µM, IkB signaling inconclusive
Clc1ccc2c(c1)C1OCCC1C(c1ccco1)N2 (centres undefined)	p53ts 32C kill 7.9µM, p53ts 39C tox 10µM, IkB signaling inconclusive (no result: Peg3 imprint)
CC1CC(C)(C)Nc2ccc(OC(=O)c3ccco3)cc21 (centres undefined)	p53ts 32C kill 15.8µM, p53ts 39C tox 10µM, IkB signaling inconclusive
C[Si](C)(C)Cl	none
CN(C)c1ccc(/C=C2\C(=O)Nc3ccccc32)cc1	none (no result: p53ts 32C kill, p53ts 39C tox, IkB signaling)
COc1cc(C)cc2oc(=O)c(CC(=O)NCCc3ccc(Cl)cc3)c(C)c12	p53ts 39C tox 13µM, IkB signaling inconclusive
Cc1nc2ccc(N)cc2s1	none
c1ccc2c(c1)Cc1cc3cc4c(cc3nc1-2)OCO4	p53ts 32C kill 1µM, p53ts 39C tox 1.26µM (no result: IkB signaling)
CCCCOC(=O)c1cccc(NC(=O)c2cc3ccccc3o2)c1	p53ts 32C kill inconclusive, p53ts 39C tox 10µM, IkB signaling inconclusive
O=C(Nc1ccc2oc(-c3cccc(Cl)c3Cl)nc2c1)c1cccc(Br)c1	p53ts 32C kill inconclusive, p53ts 39C tox 10µM
CN1CCN(CCC=C2c3ccccc3Sc3ccc(S(=O)(=O)N(C)C)cc32)CC1	p53ts 39C tox 16µM!
Oc1ccccc1-c1nc(/C=C/c2ccccc2Cl)no1	p53ts 32C kill 7.9µM, p53ts 39C tox 7.9µM, IkB signaling inconclusive
Cc1ccc(-n2nc(C)c(C(=O)NCCCN3CCN(c4cccc(Cl)c4)CC3)c2-n2cccc2)cc1	p53ts 32C kill inconclusive, p53ts 39C tox inconclusive, IkB signaling inconclusive
O=C(COC(=O)c1cccs1)c1ccc2ccccc2c1	none (no result: IkB signaling, Peg3 imprint)
O=C(Nc1cc(Cl)cc(Cl)c1)c1ccc(F)c(S(=O)(=O)NC2CCCCC2)c1	p53ts 32C kill inconclusive, p53ts 39C tox 25µM, IkB signaling inconclusive
O=C(CSc1nnc2[nH]c(=O)cc(-c3ccccc3)n12)Nc1ccccc1C(F)(F)F	p53ts 32C kill inconclusive, p53ts 39C tox inconclusive
CN1CCN(C(c2cccnc2)c2ccc3cccnc3c2O)CC1 (centres undefined)	p53ts 39C tox 13µM, IkB signaling inconclusive
CCC(=O)Nc1cccc(OCc2cc(=O)n3cc(C)ccc3n2)c1	p53ts 32C kill inconclusive, p53ts 39C tox inconclusive, IkB signaling inconclusive
CCOc1ccc(OCC)c(NC(=O)c2csc3c2CCCC3)c1	none
COc1cc(/C=N/O)ccc1OCc1ccc(C(=O)O)cc1	p53ts 32C kill 8.91µM, p53ts 39C tox 8.91µM (no result: IkB signaling, Peg3 imprint)
COc1ccc(S(=O)(=O)c2c(Nc3ccccc3F)sc(C(=O)c3cccc(OC)c3)c2N)cc1	none
CNCC[C@@H](Oc1ccccc1C)c1ccccc1	none
Cc1ccc(Cl)cc1N1CCN(CCCNC(=O)c2ccc3nc(N4CCCCC4)sc3c2)CC1	IkB signaling inconclusive
O=C(CSc1nc2c([nH]c3ccccc32)c(=O)n1-c1ccc(Cl)cc1)NC1CCCCC1	p53ts 39C tox 10µM, IkB signaling inconclusive
CCC/C=C(\CCC)C(NS(=O)(=O)c1ccc(Cl)cc1)c1ccccc1 (centres undefined)	none (no result: IkB signaling)
CC(=NCc1ccco1)c1c(O)n(C2CCCCC2)c(=O)[nH]c1=O	none
c1cnc2c(c1)ccc1cccnc12	p53ts 32C kill inconclusive, p53ts 39C tox 3.16µM
CC1=CC(=C2C(=O)c3ccccc3C2=O)C=C(C)O1	none
Cc1ccc(S(=O)(=O)O[C@@H]2[C@H]([C@@H]3COC(C)(C)O3)O[C@H]3OC(C)(C)O[C@@H]32)cc1	none
O=C(CCCc1ccccc1)c1ccc2c(c1)OCCO2	p53ts 32C kill 7.94µM, p53ts 39C tox 11.2µM (no result: IkB signaling, Peg3 imprint)
CCc1ccccc1NS(=O)(=O)c1ccc2oc(=O)c3ncn(C)c3c2c1	none
COc1ccccc1C(=O)OCc1cc(=O)n2c(C)csc2n1	p53ts 32C kill inconclusive, p53ts 39C tox 0.13µM, IkB signaling inconclusive
C=C1C(=O)C=C2CN(C(=O)c3ccccc3)[C@@](Cc3ccc(OC)cc3)(C(=O)OC)[C@@H]12	p53ts 32C kill 3.16µM, p53ts 39C tox 20µM (no result: IkB signaling)
CCC(Cc1ccccc1)NC(=O)Cn1ncc2c3ccccc3n(Cc3ccc(F)cc3)c2c1=O (centres undefined)	p53ts 32C kill inconclusive, p53ts 39C tox 10µM
COc1ccc(-n2nnnc2S(=O)(=O)CC(=O)N2CCCCC2)cc1	p53ts 32C kill 20µM, p53ts 39C tox inconclusive, IkB signaling inconclusive
C=CCC(CC=C)(CNC(=O)C(=O)Nc1ccc(C(=O)OCC)cc1)c1ccccc1	none
COc1cccc(-n2c(=O)c3sc4ccccc4c3n(CC(=O)Nc3ccccc3C)c2=O)c1	none
CCOc1ccccc1NC(=O)c1sc2nc(C)cc(C)c2c1N	none
CCCCS(=O)(=O)/C=C\C=C/S(=O)(=O)CCCC	p53ts 32C kill 20µM, p53ts 39C tox inconclusive, IkB signaling inconclusive
O=C(Nc1ccc2c(c1)OCCO2)c1ccco1	p53ts 32C kill 15.8µM, p53ts 39C tox 12.6µM
CN(C)c1ccc(-c2cncnc2-n2ccnc2)cc1	Peg3 imprint inconclusive
CCn1c(SCc2ccccc2Cl)nc(=O)c2c(C(=O)OC)cc(C3CC3)nc21	p53ts 39C tox 13µM, IkB signaling inconclusive
Cc1ccc(-c2cc(C(=O)N3CCCC3)no2)cc1	p53ts 32C kill 7.9µM, p53ts 39C tox 7.9µM, IkB signaling inconclusive
